A word on the AC50: it is the concentration giving half of the maximal activity seen.

Test [1] has as its target human Phosphoinositide 3-kinase alpha (PI3Ka), PIK3CA (gene 5290) (UniProt P42336). The experiment in a line: NVS_ENZ_hPI3Ka: NovaScreen (NVS) Enzymatic Assay for human Phosphoinositide 3-kinase alpha (PI3Ka) (AID 2283196). Summed up:
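Fluorescence/mobility-shift readout of substrate conversion by recombinant enzyme, 1 h post-dosing. Primary screen in duplicate at 25 uM; actives (e.g. ≥30% inhibition) retested in singleton concentration-response, top concentration 50 uM.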

The target in test [2] is human Neurokinin, NK2 Receptor, TACR2 (gene 6865) (UniProt P21452). The experiment in a line: NVS_GPCR_hNK2: NovaScreen (NVS) G Protein-Coupled Receptor Assay for human Neurokinin, NK2 Receptor (AID 2283278).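 Further: actives reduce bound radioligand signal relative to DMSO baseline.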 Summed up: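 CHO-derived membrane protein, radioligand displacement, filter scintillation read at 4 h post-dose. Single-point 25 uM in duplicate, then concentration series for actives; DMSO as negative control.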
Sequence of human Neurokinin, NK2 Receptor, TACR2 (gene 6865) (P21452 whole entry, looked up): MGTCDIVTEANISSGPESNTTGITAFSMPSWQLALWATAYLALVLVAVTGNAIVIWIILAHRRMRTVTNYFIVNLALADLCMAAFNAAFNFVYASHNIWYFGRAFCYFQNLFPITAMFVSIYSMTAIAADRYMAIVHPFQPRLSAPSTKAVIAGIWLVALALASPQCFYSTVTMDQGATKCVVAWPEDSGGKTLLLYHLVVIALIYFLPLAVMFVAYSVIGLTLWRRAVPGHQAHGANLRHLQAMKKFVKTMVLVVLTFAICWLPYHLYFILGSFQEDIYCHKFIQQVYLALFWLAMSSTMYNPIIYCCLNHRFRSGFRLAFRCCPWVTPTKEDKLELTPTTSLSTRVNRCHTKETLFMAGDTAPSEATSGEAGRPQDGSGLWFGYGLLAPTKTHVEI

Test [3] has as its target human Opioid Receptor Mu (Opiate Mu), OPRM1 (gene 4988) (UniProt P35372). The experiment in a line: NVS_GPCR_hOpiate_mu: NovaScreen (NVS) G Protein-Coupled Receptor Assay for human Opioid Receptor Mu (Opiate Mu) (AID 2283290).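 Further: hits lower bound tracer signal versus DMSO meaning displacement of the ligand.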 Summed up: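 Cell-free radioligand binding to membranes from CHO cells expressing the receptor; bound tracer measured by filter-based scintillation counting 2.5 hours after dosing. Loss of signal versus DMSO baseline reflects displacement; primary screen at 25 uM in duplicate, actives followed up in concentration series.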

The target of test [4] is guinea pig Leukotriene D4 Receptor (LTD4), CYSLTR1 (gene 100135514) (UniProt Q2NNR5). Briefly: NVS_GPCR_gLTD4: NovaScreen (NVS) G Protein-Coupled Receptor Assay for guinea pig Leukotriene D4 Receptor (LTD4) (AID 2283248). In short, it runs like this:
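Guinea pig lung membrane preparation; bound radioligand measured by filter scintillation after 1 h, loss of signal versus DMSO marking displacement. Compounds tested at 25 uM in duplicate, hits retested to max 50 uM.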

The target of test [5] is guinea pig Opioid, Kappa 1 Receptor (OpiateK), OPRK1 (gene 100135587) (UniProt P41144). Briefly: NVS_GPCR_gOpiateK: NovaScreen (NVS) G Protein-Coupled Receptor Assay for guinea pig Opioid, Kappa 1 Receptor (OpiateK) (AID 2283252).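 Further: active means reduced radioligand binding relative to DMSO.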 In short, it runs like this:
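Radioligand binding to kappa opioid receptor in guinea pig cerebellar membranes, read by filtration and scintillation at 2 h. Compounds first tested in duplicate at 25 uM, then actives in concentration series; signal loss fitted against DMSO.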

The target in test [6] is human Vascular Endothelial Growth Factor Receptor 1 (VEGFR1), FLT1 (gene 2321) (UniProt P17948). Briefly: NVS_ENZ_hVEGFR1: NovaScreen (NVS) Enzymatic Assay for human Vascular Endothelial Growth Factor Receptor 1 (VEGFR1) (AID 2283226). In short, it runs like this:
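Kinase activity of recombinant human VEGFR1 was read by fluorescence after electrophoretic separation of product from substrate, 1 h post-dosing; initial duplicate single-point testing at 25 uM, followed by concentration-series follow-up, with DMSO as baseline.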

The target of test [7] is human Vascular Endothelial Growth Factor Receptor 3 (VEGFR3), FLT4 (gene 2324) (UniProt P35916). The experiment in a line: NVS_ENZ_hVEGFR3: NovaScreen (NVS) Enzymatic Assay for human Vascular Endothelial Growth Factor Receptor 3 (VEGFR3) (AID 2283229). In short, it runs like this: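 Chemicals first run in duplicate at 25 uM, with actives re-tested in concentration series to a top of 50 uM. Recombinant VEGFR3 activity measured after 1 h via fluorescence with mobility-shift product separation; inhibition fitted relative to DMSO.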

In test [8] the target is human Vascular Endothelial Growth Factor Receptor 2 (VEGFR2), KDR (gene 3791) (UniProt P35968). The experiment in a line: NVS_ENZ_hVEGFR2: NovaScreen (NVS) Enzymatic Assay for human Vascular Endothelial Growth Factor Receptor 2 (VEGFR2) (AID 2283230). Summed up:
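Cell-free recombinant VEGFR2 kinase, fluorescent substrate with electrophoretic mobility-shift separation; read 1 h after dosing. Screened at 25 uM in duplicate, hits to concentration-response up to 50 uM; loss-of-signal versus DMSO.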

Test [9] has as its target sheep Cyclooxygenase-1 (Cox1), PTGS1 (gene 443551) (UniProt P05979). Briefly: NVS_ENZ_oCOX1: NovaScreen (NVS) Enzymatic Assay for sheep Cyclooxygenase-1 (Cox1) (AID 2283239).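 Further: actives reduce cyclooxygenase activity so potencies are for inhibitors.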 Summed up:
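Tested in duplicate at 25 uM, then in concentration series if active, against seminal vesicle extract from sheep. Enzyme activity was measured colorimetrically at 0.66 hour and normalised to DMSO.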

Test [10] deals with Muscarinic acetylcholine receptor M2 (Homo sapiens) (UniProt P08172). The experiment in a line: NVS_GPCR_hM2: NovaScreen (NVS) G Protein-Coupled Receptor Assay for human Muscarinic, M2 Receptor (AID 2283273). In short, it runs like this:
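CHO-expressed human M2 receptor preparation, competitive displacement of a radioligand read by filter-based scintillation counting after 1 h. Single 25 uM duplicate screen, then concentration-response follow-up of actives; DMSO baseline.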

Test [11] deals with D(1A) dopamine receptor (Homo sapiens) (UniProt P21728). Briefly: NVS_GPCR_hDRD1: NovaScreen (NVS) G Protein-Coupled Receptor Assay for human Dopamine Receptor D1 (DRD1) (AID 2283269). In short, it runs like this: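 Cell-free radioligand binding to human DRD1 from HEK293 membranes, read 1 h after dosing by filter-based scintillation counting. Loss of signal versus DMSO baseline marks displacement. Primary screen at 25 uM single concentration in duplicate; actives followed up in concentration series.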
Sequence of D(1A) dopamine receptor (Homo sapiens) (P21728 whole entry, looked up): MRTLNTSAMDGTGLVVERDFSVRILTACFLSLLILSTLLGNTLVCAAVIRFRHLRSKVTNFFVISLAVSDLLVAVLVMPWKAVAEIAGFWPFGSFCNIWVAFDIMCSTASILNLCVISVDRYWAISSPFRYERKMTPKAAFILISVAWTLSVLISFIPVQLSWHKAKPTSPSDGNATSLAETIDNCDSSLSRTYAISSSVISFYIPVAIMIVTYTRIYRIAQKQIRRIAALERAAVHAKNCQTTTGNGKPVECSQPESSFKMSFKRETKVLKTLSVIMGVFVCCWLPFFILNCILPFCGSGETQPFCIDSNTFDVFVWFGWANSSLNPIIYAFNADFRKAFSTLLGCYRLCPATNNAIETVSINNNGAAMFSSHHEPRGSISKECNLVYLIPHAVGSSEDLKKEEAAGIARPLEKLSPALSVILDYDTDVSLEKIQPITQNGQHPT

Test [12] has as its target Sodium channel protein type 1 subunit alpha (Rattus norvegicus) (UniProt P04774). Briefly: NVS_IC_rNaCh_site2: NovaScreen (NVS) Ion Channel Assay for rat Sodium Channel, Site 2 (NaCh) (AID 2283322).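 Further: hit means loss of radioligand binding signal relative to DMSO so AC50 marks displacement.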 In short, it runs like this: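 Initial duplicate single-point testing at 25 uM, followed by concentration-response runs for actives. Binding of radioligand to rat forebrain membranes quantified after 1 h via filter-based radiodetection.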

The target of test [13] is rat Thyrotropin Releasing Hormone Receptor (TRH), Trhr (gene 25570) (UniProt Q01717). Briefly: NVS_GPCR_rTRH: NovaScreen (NVS) G Protein-Coupled Receptor Assay for rat Thyrotropin Releasing Hormone Receptor (TRH) (AID 2283329).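 Further: hit means lower bound tracer signal versus DMSO baseline.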 Summed up: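 Cell-free radioligand binding on rat forebrain membranes; bound tracer measured by filter-based scintillation counting 4 hours after dosing. Loss of signal versus DMSO baseline indicates displacement; primary screen at 25 uM in duplicate, actives then run in concentration series.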

Test [14] has as its target human Thromboxane A2 Receptor (TXA2), TBXA2R (gene 6915) (UniProt P21731). The experiment in a line: NVS_GPCR_hTXA2: NovaScreen (NVS) G Protein-Coupled Receptor Assay for human Thromboxane A2 Receptor (TXA2) (AID 2283282).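 Further: actives reduce bound radioligand signal relative to DMSO baseline.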 In short, it runs like this: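 Screening ran at 25 uM in duplicate, with concentration series for confirmed actives. Each test measures radioligand binding to human platelet protein after 1 h, cell-free, using filter-based scintillation detection of signal loss relative to DMSO.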

For test [15], the target named is human Sirtuin 3 (SIRT3), SIRT3 (gene 23410) (UniProt Q9NTG7). Briefly: NVS_ENZ_hSIRT3: NovaScreen (NVS) Enzymatic Assay for human Sirtuin 3 (SIRT3) (AID 2283222). In short, it runs like this: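 Cell-free enzyme assay with recombinant protein and fluorescent substrate, product separated by electrophoretic mobility shift; read 1 hour after dosing. Screened in duplicate at 25 uM, then singleton concentration-response up to 50 uM; loss of signal versus DMSO.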

Test [16] has as its target human Adenosine A2a Receptor (AdoRA2a), ADORA2A (gene 135) (UniProt P29274). Briefly: NVS_GPCR_hAdoRA2a: NovaScreen (NVS) G Protein-Coupled Receptor Assay for human Adenosine A2a Receptor (AdoRA2a) (AID 2283256). Summed up:
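Compounds screened in duplicate at 25 uM, with actives followed up in concentration series, for displacement of a radioligand from HEK293-derived receptor protein. Bound counts read by filter scintillation at 1.5 hours, DMSO as baseline.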

Records with an inconclusive call do not appear. Activity calls are given as the source filed them. How the source made its calls: active means hit-call score of the fitted dose curve at least 0.9, where 1 is the maximum; inconclusive means response in the unintended direction; inactive means score below 0.9.

Sequence of human Vascular Endothelial Growth Factor Receptor 1 (VEGFR1), FLT1 (gene 2321) (P17948 whole entry, looked up): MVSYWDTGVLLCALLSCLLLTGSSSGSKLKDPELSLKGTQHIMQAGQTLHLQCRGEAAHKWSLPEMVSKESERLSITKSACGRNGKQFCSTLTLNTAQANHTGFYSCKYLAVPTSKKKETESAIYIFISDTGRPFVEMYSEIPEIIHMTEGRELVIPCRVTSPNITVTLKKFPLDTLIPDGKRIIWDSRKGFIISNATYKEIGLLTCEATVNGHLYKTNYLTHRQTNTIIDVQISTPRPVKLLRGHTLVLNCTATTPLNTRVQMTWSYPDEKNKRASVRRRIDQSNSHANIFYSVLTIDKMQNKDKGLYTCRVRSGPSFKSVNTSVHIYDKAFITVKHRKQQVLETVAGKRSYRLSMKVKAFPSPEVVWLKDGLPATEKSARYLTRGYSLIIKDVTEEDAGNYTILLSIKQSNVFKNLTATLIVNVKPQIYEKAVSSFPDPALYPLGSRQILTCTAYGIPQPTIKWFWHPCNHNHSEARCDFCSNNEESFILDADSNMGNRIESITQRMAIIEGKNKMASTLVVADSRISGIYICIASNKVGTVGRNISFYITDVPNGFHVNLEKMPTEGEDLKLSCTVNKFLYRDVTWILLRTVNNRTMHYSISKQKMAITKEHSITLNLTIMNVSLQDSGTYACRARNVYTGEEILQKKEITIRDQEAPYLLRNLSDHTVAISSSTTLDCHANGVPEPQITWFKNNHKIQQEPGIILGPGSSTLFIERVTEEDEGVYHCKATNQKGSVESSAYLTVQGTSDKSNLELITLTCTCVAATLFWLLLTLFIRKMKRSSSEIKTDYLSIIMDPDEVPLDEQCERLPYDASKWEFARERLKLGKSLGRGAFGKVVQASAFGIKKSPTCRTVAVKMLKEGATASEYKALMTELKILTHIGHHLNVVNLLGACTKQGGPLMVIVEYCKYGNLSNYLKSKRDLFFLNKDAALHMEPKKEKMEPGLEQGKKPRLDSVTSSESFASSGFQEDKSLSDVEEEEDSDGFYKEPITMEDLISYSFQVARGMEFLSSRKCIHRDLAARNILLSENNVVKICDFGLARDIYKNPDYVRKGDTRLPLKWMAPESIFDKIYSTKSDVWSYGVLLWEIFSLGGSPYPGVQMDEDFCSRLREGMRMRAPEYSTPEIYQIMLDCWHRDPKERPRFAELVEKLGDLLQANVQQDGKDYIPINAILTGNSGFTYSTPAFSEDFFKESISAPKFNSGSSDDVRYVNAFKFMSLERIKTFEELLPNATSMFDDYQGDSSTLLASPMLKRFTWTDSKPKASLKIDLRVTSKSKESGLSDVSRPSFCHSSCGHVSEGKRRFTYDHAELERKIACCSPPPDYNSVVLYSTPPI
Sequence of human Opioid Receptor Mu (Opiate Mu), OPRM1 (gene 4988) (P35372 whole entry, looked up): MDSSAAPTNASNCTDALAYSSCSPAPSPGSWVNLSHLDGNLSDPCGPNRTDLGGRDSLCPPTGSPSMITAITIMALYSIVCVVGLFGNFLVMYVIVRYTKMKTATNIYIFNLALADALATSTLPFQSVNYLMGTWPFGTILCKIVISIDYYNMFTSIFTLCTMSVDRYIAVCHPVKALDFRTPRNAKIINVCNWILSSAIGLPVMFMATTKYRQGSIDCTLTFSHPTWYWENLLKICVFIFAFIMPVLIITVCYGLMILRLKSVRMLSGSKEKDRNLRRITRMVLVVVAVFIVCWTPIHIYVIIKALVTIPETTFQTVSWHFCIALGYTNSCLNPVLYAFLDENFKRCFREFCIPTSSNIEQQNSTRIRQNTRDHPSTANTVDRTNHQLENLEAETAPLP
Sequence of human Thromboxane A2 Receptor (TXA2), TBXA2R (gene 6915) (P21731 whole entry, looked up): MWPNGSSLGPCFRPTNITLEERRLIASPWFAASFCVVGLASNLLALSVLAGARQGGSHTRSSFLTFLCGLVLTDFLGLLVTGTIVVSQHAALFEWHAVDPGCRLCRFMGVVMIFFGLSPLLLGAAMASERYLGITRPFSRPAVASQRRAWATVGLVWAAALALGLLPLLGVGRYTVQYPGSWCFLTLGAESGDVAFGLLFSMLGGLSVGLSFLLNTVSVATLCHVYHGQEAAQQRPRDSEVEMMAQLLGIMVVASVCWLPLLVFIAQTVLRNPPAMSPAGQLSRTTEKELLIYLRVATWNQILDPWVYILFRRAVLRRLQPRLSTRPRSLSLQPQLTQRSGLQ
Sequence of sheep Cyclooxygenase-1 (Cox1), PTGS1 (gene 443551) (P05979 whole entry, looked up): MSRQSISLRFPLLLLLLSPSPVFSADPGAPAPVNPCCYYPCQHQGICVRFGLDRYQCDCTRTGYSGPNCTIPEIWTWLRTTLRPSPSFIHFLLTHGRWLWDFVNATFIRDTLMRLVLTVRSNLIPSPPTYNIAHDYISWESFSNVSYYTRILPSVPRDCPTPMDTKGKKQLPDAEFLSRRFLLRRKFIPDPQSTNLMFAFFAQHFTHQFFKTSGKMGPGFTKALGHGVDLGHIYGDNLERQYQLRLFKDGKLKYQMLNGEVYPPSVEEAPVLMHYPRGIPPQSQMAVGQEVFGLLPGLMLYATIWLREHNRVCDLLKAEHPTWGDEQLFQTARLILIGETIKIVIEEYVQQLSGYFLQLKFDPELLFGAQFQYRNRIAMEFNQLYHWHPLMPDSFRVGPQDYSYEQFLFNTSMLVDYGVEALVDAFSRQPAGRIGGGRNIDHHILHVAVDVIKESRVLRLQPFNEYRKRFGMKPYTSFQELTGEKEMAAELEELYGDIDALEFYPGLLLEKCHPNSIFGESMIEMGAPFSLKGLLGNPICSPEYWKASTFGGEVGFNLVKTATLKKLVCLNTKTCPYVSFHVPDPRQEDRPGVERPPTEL
Sequence of human Phosphoinositide 3-kinase alpha (PI3Ka), PIK3CA (gene 5290) (P42336 whole entry, looked up): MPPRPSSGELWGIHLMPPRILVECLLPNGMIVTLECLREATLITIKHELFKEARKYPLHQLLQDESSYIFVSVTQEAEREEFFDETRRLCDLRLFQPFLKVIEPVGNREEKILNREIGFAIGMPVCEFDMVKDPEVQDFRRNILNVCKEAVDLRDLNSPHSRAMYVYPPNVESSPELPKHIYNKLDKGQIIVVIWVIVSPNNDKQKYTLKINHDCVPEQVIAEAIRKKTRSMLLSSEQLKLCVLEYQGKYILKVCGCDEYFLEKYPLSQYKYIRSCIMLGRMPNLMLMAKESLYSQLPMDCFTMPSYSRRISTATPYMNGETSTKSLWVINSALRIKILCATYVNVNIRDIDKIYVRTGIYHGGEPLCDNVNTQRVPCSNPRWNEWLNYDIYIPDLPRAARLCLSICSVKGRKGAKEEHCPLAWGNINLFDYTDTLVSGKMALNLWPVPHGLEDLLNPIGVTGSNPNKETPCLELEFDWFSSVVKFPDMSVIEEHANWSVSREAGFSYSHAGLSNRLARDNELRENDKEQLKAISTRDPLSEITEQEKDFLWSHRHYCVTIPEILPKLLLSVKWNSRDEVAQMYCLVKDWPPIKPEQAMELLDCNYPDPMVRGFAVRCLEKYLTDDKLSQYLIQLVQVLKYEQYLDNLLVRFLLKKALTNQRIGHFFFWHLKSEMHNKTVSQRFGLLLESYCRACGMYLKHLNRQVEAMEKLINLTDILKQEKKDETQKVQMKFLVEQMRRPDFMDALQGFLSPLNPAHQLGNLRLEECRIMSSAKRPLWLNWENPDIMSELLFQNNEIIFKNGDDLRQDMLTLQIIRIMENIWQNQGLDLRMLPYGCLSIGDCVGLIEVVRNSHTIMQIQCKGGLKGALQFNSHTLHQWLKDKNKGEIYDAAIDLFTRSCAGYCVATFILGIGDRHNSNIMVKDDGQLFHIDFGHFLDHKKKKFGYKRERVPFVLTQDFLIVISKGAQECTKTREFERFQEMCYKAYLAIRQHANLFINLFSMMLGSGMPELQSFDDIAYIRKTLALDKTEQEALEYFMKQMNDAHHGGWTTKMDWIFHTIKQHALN
Sequence of guinea pig Opioid, Kappa 1 Receptor (OpiateK), OPRK1 (gene 100135587) (P41144 whole entry, looked up): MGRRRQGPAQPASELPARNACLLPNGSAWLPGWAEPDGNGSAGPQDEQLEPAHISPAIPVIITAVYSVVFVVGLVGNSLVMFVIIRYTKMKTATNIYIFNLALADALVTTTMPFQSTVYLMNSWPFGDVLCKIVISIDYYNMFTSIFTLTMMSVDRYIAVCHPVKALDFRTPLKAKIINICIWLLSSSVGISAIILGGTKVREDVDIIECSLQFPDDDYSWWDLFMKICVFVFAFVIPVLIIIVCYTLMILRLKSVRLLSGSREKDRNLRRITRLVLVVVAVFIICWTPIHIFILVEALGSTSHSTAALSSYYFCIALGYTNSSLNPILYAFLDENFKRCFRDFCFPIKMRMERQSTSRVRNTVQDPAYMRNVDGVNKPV

Consider `CC(=O)CC(=O)Nc1ccccc1`, for which the call in test [1] was inactive.

Regarding `NC(=S)NNC(N)=S`, the result in [1], in test [2] and in [3] was inactive.

Take `O=C1c2ccccc2C(=O)c2c(O)ccc(O)c21`: the call in test [4] was inactive.

Regarding `O=C1OC[C@H](Cc2cccc(O)c2)[C@H]1Cc1cccc(O)c1`, the half-maximal activity concentration (AC50) in test [5] was 5.5 µM (active).

For `[O-]n1ccccc1=S.[O-]n1ccccc1=S.[Zn+2]`, the result in test [6], in test [7] and in [8] was inactive. Further, the figures for the AC50 in test [9], in test [2] and in [3] were 5.57 µM (active), 9.86 µM (active) and 0.104 µM (active), respectively.

Take `CCC(C)=O`: in [10], the outcome was inactive.

Consider `C=CCOC(=O)CCCCCC`, for which the call in test [11] was inactive.

On to `CC(C)(C)CC(C)(C)c1ccc(OCCOCC[N+](C)(C)Cc2ccccc2)cc1`, for which the AC50 in test [1] was 9.05 µM (active); in test [2] it was 4.14 µM (active). Also, the call in test [12] was inactive.

Regarding `CCOC(=O)[C@@H](C)Oc1ccc(Oc2nc3ccc(Cl)cc3o2)cc1`, the compound was called inactive in test [7], in [9] and in [13].

In the case of `Cc1cc(CCC(=O)OCCOCCOCCOC(=O)CCc2cc(C)c(O)c(C(C)(C)C)c2)cc(C(C)(C)C)c1O`, the AC50 in test [14] is 0.23 µM (active).

On to `CS(=O)(=O)OCCCCOS(C)(=O)=O`, for which the compound was classed as inactive in test [15], in test [9] and in test [12].

In the case of `COCCc1ccc(OCC(O)CNC(C)C)cc1` (configuration not stated), the result in test [16] and in test [11] was inactive. The AC50 in [12] is 5.04 µM (active).

On to `CC1(C)C2=CCCC(C)(C)[C@]23CC[C@H]1C3`, for which, in test [9], the AC50 was 16.4 µM (active).

Turning to `CC(=O)C1(C)CC2=C(CCCC2(C)C)CC1C` (configuration not stated), the outcome in [9] was inactive.

With `COC(=O)c1ccc([N+](=O)[O-])cc1`, the result in test [4] and in test [14] was inactive.

For `CCCCOCC`, in test [11], the compound was called inactive.

Turning to `CCOC(=O)CN`, the compound was classed as inactive in test [11].

With `CC(=O)Nc1ccc(C(=O)CCl)cc1`, the figures for the AC50 in test [6] and in [14] were 40.1 µM (active) and 10.7 µM (active), respectively. Also, the compound was called inactive in test [9].

Take `CN(C)C(=S)SC(=S)N(C)C`: the call in [6] was inactive. Besides, the AC50 in test [5] is 30.8 µM (active); in [11] it was 30.8 µM (active); in [2], 1.59 µM (active).

On to `C[C@@H]1CCN(C(=O)[C@H](CCCN=C(N)N)NS(=O)(=O)c2cccc3c2NC[C@H](C)C3)[C@@H](C(=O)O)C1`, for which the concentration at half-maximal activity (AC50) in test [11] was 17 µM (active); in test [12], 0.894 µM (active).

On to `CCCCCCCCCCCCCCCC(=O)OC/C=C(C)/C=C/C=C(C)/C=C/C1=C(C)CCCC1(C)C`, for which the AC50 in test [9] was 42.8 µM (active); in [11], 34.7 µM (active). The outcome in test [16], in test [3] and in [12] was inactive.

Turning to `CN(c1nccc(=O)[nH]1)C1CCN(c2nc3ccccc3n2Cc2ccc(F)cc2)CC1`, the compound was classed as inactive in test [5], in test [11], in test [10] and in test [12]. Besides, in test [14], the AC50 is 0.761 µM (active).

Source of the values: PubChem BioAssay (EPA / NIEHS).
